Records with an inconclusive call do not appear. Calls of active or inactive are those of the source. The call rests on the fitted dose curve; in most records, active means well fitted inhibition curve with a large enough effect; inconclusive means small, poorly fitted or top-dose-only effect; inactive means flat fitted curve, though single readings scatter.

In PubChem BioAssay (NCATS) one finds Potency data, which are given here for seven compounds.
Potency means the concentration at half of the fitted maximal effect.

A short description of the test: Drug repurposing screens with cells derived from glioblastoma tumor samples (AID 1345199). Further: nearly all actives have a fitted effect of over 40% in size. The conditions noted are these: GBM patient neurospheres viability, ATP luminescence, 48 h; tumour line A. The gist of the method:
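Primary testing used CD133+ neurospheres from four GBM patients, seven concentrations, 48 h exposure and ATP-based viability; confirmation added three slower-growing patient lines.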
Regarding `CC(C)CN(C[C@@H](O)[C@H](Cc1ccccc1)NC(=O)O[C@H]1CO[C@H]2OCC[C@H]21)S(=O)(=O)c1ccc(N)cc1`, the Potency was 17.8 µM (active). For the compound `CCC(=O)OCC(=O)[C@@]1(OC(=O)CC)[C@@H](C)C[C@@H]2[C@H]3CCC4=CC(=O)C=C[C@]4(C)[C@@]3(F)[C@@H](O)C[C@@]21C`, the Potency was 11.2 µM (active).

As for `COc1cc2c(cc1OC)CC(=O)N(CCCN(C)C[C@H]1Cc3cc(OC)c(OC)cc31)CC2`, the Potency was 11.2 µM (active). `Clc1ccc(COC(Cn2ccnc2)c2ccc(Cl)cc2Cl)c(Cl)c1` (configuration not stated): the Potency is 5.62 µM (active). Turning to `Fc1ccc(C(c2ccc(F)cc2)N2CCN(CC=Cc3ccccc3)CC2)cc1`, the Potency is 2.82 µM (active). In the case of `CCCCCCCCCCCCCCCC(=O)O[C@H]1[C@@H](O)[C@@H](O)[C@@H]([C@H](NC(=O)[C@@H]2C[C@@H](CCC)CN2C)[C@H](C)Cl)O[C@@H]1SC`, the Potency was 17.8 µM (active). `CN1CC(=O)N2C(Cc3c([nH]c4ccccc34)[C@H]2c2ccc3c(c2)OCO3)C1=O` (some centres not stated): the Potency is 11.2 µM (active).
